PubChem BioAssay AID623996 (NMMLSC, 2012)
Results with a measured potency or affinity are listed apart. Active and inactive are the calls of the source.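 Rule for the calls: active = fitted concentration giving half the maximal Nile Red retention below 100 µM; inactive = the rest.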

molecular target: Multidrug resistance protein CDR1 (Candida albicans) (UniProt P43071); assay: Candida albicans Cdr1 pump inhibition curves – singleplex, Cherry Pick2 set, dose response (AID 623996); conditions: S. cerevisiae AD/CaCDR1, Nile Red efflux inhibition, flow cytometry; series mostly up to 100 µM
Sequence (P43071 whole entry, looked up): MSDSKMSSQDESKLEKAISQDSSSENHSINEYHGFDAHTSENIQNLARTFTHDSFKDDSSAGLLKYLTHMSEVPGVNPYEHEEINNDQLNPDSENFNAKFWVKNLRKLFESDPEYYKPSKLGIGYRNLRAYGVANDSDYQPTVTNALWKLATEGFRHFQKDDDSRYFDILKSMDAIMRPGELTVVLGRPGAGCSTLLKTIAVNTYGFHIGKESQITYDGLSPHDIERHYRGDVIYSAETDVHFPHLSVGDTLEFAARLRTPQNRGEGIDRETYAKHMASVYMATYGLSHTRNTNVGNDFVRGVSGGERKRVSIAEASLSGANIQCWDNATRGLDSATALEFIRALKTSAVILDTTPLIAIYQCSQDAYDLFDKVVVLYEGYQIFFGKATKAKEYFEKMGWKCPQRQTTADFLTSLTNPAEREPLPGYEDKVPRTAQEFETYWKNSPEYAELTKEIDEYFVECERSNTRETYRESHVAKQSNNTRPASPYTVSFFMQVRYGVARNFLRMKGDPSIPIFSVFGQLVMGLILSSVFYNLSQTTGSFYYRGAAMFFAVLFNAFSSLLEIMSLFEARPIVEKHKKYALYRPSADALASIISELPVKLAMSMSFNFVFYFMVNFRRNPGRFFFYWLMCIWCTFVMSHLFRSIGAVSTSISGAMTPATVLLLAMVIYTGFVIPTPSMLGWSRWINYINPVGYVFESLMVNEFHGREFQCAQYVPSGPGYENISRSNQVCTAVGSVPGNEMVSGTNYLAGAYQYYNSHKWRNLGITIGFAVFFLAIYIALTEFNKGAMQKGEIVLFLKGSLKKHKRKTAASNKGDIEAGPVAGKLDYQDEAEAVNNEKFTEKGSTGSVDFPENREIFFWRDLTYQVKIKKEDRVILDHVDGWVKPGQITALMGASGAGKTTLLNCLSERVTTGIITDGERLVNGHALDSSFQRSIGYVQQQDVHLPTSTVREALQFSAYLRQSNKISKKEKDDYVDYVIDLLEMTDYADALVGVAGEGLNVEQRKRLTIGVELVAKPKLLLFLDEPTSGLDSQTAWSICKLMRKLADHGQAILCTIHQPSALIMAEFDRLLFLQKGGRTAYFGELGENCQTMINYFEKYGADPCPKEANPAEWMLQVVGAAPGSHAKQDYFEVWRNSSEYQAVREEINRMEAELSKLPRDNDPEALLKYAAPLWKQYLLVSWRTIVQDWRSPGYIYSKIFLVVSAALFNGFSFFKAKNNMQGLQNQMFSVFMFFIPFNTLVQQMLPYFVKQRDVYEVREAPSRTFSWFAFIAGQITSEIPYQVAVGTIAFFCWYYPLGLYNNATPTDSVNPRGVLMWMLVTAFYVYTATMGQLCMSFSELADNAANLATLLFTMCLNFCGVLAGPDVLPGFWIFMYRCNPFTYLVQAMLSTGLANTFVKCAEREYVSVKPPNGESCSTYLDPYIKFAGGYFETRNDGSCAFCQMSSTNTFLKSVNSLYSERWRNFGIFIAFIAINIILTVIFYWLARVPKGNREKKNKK

outcome, inactive:
COc1cccc(-c2sc3ccc(OC)cc3c2-c2ccc(OCCN3CCOCC3)cc2)c1
Cc1ccc(O)c(C(=O)c2cnc3c(c2)CN(CCC(C)C)C(=O)N3)c1
COc1cc(OC)c2c(-c3ccccc3)cc(=O)oc2c1C(CCN1CCCC(C)C1)c1ccc(N(C)C)cc1 (stereo not given)
COc1cc(OC)c2ccc(=O)oc2c1C(CCN1CCCCC1)c1ccc(N(C)C)cc1 (stereo not given)
CCC(Cc1ccccc1)OC(=O)c1ccccc1C(=O)O (stereo not given)
CC1CN(c2nc3ccccc3nc2C(C#N)C(=O)NCc2ccc3c(c2)OCO3)CC(C)O1 (stereo not given)
Cc1cc(C)c2sc(N(CCCN(C)C)C(=O)c3ccc(Br)s3)nc2c1
O=C(NC1CCCc2c1cnn2-c1ccccc1F)c1ccccn1 (stereo not given)
COc1cc(OC)c2ccc(=O)oc2c1C(CCN1CCCC(C)C1)c1ccc(N(C)C)cc1 (stereo not given)
COc1ccc(O)c(C(=O)c2cnc3c(c2)CN(C)C(=O)N3)c1
O=C(C[n+]1cc(-c2ccc(Cl)cc2)n2c1CCC2)N1c2ccccc2Sc2ccccc21
O=C(C[n+]1cc(-c2ccc(F)cc2)n2c1CCC2)N1c2ccccc2Sc2ccccc21
O=C(CSc1nnc(Cc2cccs2)n1Cc1ccco1)Nc1cccc(Cl)c1
Cc1ccc(-c2c[n+](CC(=O)N3c4ccccc4Sc4ccccc43)c3n2CCC3)cc1
Cc1ccc(N2CCN(C(=O)C3CCCN(c4ncnc5c4nc4n5CCCCC4)C3)CC2)c(C)c1 (stereo not given)
COc1ccc(CCOC(=O)c2ccc(N)c([N+](=O)[O-])c2)cc1
Cc1ccc(C2CC(c3ccccc3)=NN2c2ccc(S(N)(=O)=O)cc2)cc1 (stereo not given)
COc1ccc(C2CC(c3ccccc3)=NN2c2ccc(S(N)(=O)=O)cc2)cc1 (stereo not given)
COc1ccccc1C(=O)OCCc1ccccc1
COc1ccc(-c2c[n+](CC(=O)N3c4ccccc4Sc4ccccc43)c3n2CCC3)cc1
Nc1ccc(C(=O)OCCc2ccccc2)cc1
O=C(c1ccoc1)N1CCC2(CC1)Oc1ccc(F)cc1C(=O)C21CC(c2ccccc2)=NO1 (stereo not given)
CCO[C@@H]1OC(C(=O)Nc2ccccc2)=C[C@H](c2ccc(Br)cc2)[C@H]1CCCO
O=C(c1ccc2c(c1)OCO2)N1CCC2(CC1)Oc1ccc(F)cc1C(=O)C21CC(c2ccccc2)=NO1 (stereo not given)
CCCCN1Cc2cc(C(=O)c3cc(F)ccc3O)cnc2NC1=O
COc1ccc(-c2sc3ccccc3c2-c2ccc(OCCN(C)C)cc2)cc1
NC1=NC[C@@H](Cc2ccc(O)cc2)N1CCCCC1CCCCC1
O=C(NCCC1=CCCCC1)C1CCC(CNc2nc(=S)[nH]c3ccccc23)CC1 (stereo not given)
COc1ccc(OC)c2sc(NC(=O)c3ccc(Br)s3)nc12
C[C@@]12C(=O)Nc3ccc(Cl)cc3C(=O)N1[C@H]1c3cc(Cl)ccc3OC[C@@H]1[C@@H]2c1ccccc1
